Test results from PubChem BioAssay (EPA / NIEHS).
Several values for one entry are separate records, joined by “and”; a condition that tells them apart may be missing. Equal entries are not always repeated. Results filed as inconclusive are left out. Where a structure was tested more than once in an assay, its records may differ in their call. Activity calls are given as the source filed them. The calls were made as follows, unless noted: active = hit-call score of the fitted dose curve at least 0.9, where 1 is the maximum; inconclusive = response in the unintended direction; inactive = score below 0.9.

Experiments:
[1] = ATG_XTT_Cytotoxicity: Cytotoxicity Assessment in the Attagene TRANS-FACTORIAL HepG2 Assay (AID 2283584);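 as to AC50: XTT signal for cell number as viability in transfected HepG2 cells; cells exposed to compound for 24 h before reading; active means loss of viability signal versus DMSO baseline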
In short: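 24 h chemical exposure of reporter-transfected HepG2; XTT signal loss vs DMSO indicates cytotoxicity.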

[2] = CEETOX_H295R_PROG: CeeTox H295R High-throughput Steroidogenesis Assay for Progesterone (PROG) (AID 2283442; active = hit-call score of the fitted dose curve at least 0.9, where 1 is the maximum; inactive = score below 0.9;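 as to AC50: human H295R adrenal cells primed with 10 µM forskolin before dosing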); conditions: actives raise or lower the signal
In short: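 Measured analyte is progesterone secreted by H295R cells at 48 h of chemical treatment, following 10 uM forskolin priming. Quantitation used HPLC-MS/MS against a 7-point standard curve; cytotoxicity was checked by MTT absorbance.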

[3] = CEETOX_H295R_TESTO: CeeTox H295R High-throughput Steroidogenesis Assay for Testosterone (TESTO) (AID 2283457; active = hit-call score of the fitted dose curve at least 0.9, where 1 is the maximum; inactive = score below 0.9;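 as to AC50: cells exposed to chemicals for 48 h before medium collection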); conditions: actives raise or lower the signal
Description: CEETOX_H295R is a cell-based, multiplexed-readout assay that uses H295R, a human adrenal gland cell line, with measurements taken at 48 hours after chemical dosing in a 96-well plate.CEETOX_H295R_TESTO is one of 23 assay component(s) measured or calculated from the CEETOX_H295R assay. It is designed to make measurements of hormone induction, a form of inducible reporter, as detected with […] by HPLC-MS-MS technology.Data from the assay component CEETOX_H295R_TESTO was analyzed into 1 assay endpoint. This assay endpoint, CEETOX_H295R_TESTO, was analyzed with bidirectional fitting relative to DMSO as the negative control and baseline of activity. Using a type of inducible reporter, gain or loss-of-signal activity using HPLC-MS-MS was used to understand synthesis of Testosterone in H295R cell line at 48hr of chemical exposure. To generalize the intended target to other relatable targets, this assay endpoint is annotated to the steroid hormone intended target family, where the subfamily is androgens.
Cell culture and media preparation procedures were conducted in accordance with OECD Test No. 456 guidelines, with minor modifications. H295R cells (ATCC CRL-2128) were expanded for 5 passages and frozen in batches in liquid nitrogen. Prior to the steroidogenesis assay, H295R cells were thawed and passed at least 4 times. The maximum passage was 10. Cells were maintained in a 1:1 mixture of DMEM/F12 supplemented with 5ml/L ITS+ Premix (BD Bioscience) and 12.5 ml/L Nu-Serum (BD Bioscience). After seeding cells into 96-well plates at 50-60% confluency, cells were allowed to adhere overnight. […] Test chemicals were incubated for 48 hours, then the medium was removed and split into 2 vials containing approximately 75uL each, and stored at -80 C prior to hormone analysis. For steroid quantification, media samples were shipped to OpAns, LLC (Durham, NC) on dry ice, and samples were thawed to room temperature prior to liquid-liquid extraction. Steroid hormones were extracted from media samples using methyl tertbutyl ether (MTBE). An extra derivatization with dansyl chloride was included for estrogen (estrone and estradiol) detection only. Steroid hormones were separated by HPLC, eluted using a reverse phase C18 gradient with electrospray positive ionization, followed by quantification by tandem mass spectrometry (MS/MS). Data were acquired on a MassHunter Workstation Acquisition version B03.01 (Agilent Technologies, Inc.) and processed using MassHunter Quantitative Analysis for QQQ. Accuracy was determined for each hormone analyte from 3 standards to determine upper and lower limits of quantification (ULOQ and LLOQ, respectively) using a 7-point standard curve. Precision and accuracy of the extraction and quantification methods were calculated as the percent relative standard deviation (%RSD) of the spiked standards and percent spiked standard recovered, respectively. […] Test medium was removed following chemical exposure, and cell viability was evaluated in the same wells by MTT. MTT procedures were as follows: after removal of test medium, 500 uL of 0.5 mg/ml of 3-[4,5-dimethylthiazol-2-y]2,5-diphenyltetrazoliumbromide solution was added to the cells. Following a 4-hour incubation at 37 C and 5% CO2 to allow formazan-crystal formation, the MTT solution was removed and blue formazan salt crystals were solubilized using 500uL anhydrous isopropanol with shaking for 20 minutes. Absorbance was read at 570 and 650nm using a Packard Fusion microplate reader. Background correction of absorbance units was used to determine percent change relative to controls. […] When a test chemical reduced cell viability to 20% - 70%, the test chemical was diluted 10-fold and re-evaluated, but if cell viability was <20%, then the test chemical was diluted 100-fold and re-evaluated. Test chemical dilutions were made until cell viability was >/=70%. MTT assays were also conducted for duplicates of all concentrations of chemicals tested in concentration-response studies. […]

[4] = TOX21_p53_BLA_p2_viability: Viability Assessment in the Tox21 HCT-116 p53 Agonism Beta-lactamase Assay, Phase 2 (AID 2283591);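 also: compound exposure lasted 16 h at 37 °C; actives lower the ATP signal meaning cytotoxicity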
In short: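 HCT-116 p53-bla cells (4000/well) rested 5 h at 37C, then received compounds in DMSO (217-fold dilution) for 16 h at 37C, 5% CO2. After the CCF4 read, CellTiter-Glo was added; ATP luminescence was read after 30 min at room temperature.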

[5] = biological target: Cellular tumor antigen p53 (Homo sapiens) (UniProt P04637); assay: TOX21_p53_BLA_p2_ratio: Tox21 HCT-116 p53 Agonism Beta-lactamase Assay, Ratio, Phase 2 (AID 2283592)
Chain of Cellular tumor antigen p53 (Homo sapiens) (P04637 whole entry, looked up): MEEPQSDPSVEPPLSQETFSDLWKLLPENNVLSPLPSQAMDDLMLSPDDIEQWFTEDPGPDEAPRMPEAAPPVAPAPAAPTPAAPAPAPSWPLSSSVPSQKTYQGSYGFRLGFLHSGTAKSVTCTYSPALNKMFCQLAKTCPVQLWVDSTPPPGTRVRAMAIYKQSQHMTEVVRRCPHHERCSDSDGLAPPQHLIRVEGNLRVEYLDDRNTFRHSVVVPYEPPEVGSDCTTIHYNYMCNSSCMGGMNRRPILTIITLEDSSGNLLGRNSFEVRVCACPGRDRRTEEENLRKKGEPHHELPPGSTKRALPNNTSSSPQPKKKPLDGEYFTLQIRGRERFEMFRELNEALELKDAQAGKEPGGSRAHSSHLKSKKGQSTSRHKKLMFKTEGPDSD
In short: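 Human colon HCT116 cells with an inducible p53 beta-lactamase reporter are exposed to test chemicals for 16 h at 37C. Reporter induction is read as the 460/530 nm emission ratio after CCF4-AM loading, normalized to DMSO.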

[6] = TOX21_p53_BLA_p3_viability: Viability Assessment in the Tox21 HCT-116 p53 Agonism Beta-lactamase Assay, Phase 3 (AID 2283593);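 also: cells exposed to compound for 16 h before reading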
In short: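 HCT-116 cells (4000/well) rested 5 h at 37C, then got DMSO compounds by pin tool (217-fold dilution) for 16 h at 37C, 5% CO2. After the bla read, CellTiter-Glo was added and luminescence read at 30 min, room temperature.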

[7] = biological target: Cellular tumor antigen p53 (Homo sapiens) (UniProt P04637); assay: TOX21_p53_BLA_p3_ratio: Tox21 HCT-116 p53 Agonism Beta-lactamase Assay, Ratio, Phase 3 (AID 2283596)
In short: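 HCT116 p53-bla cells (4000/well) given compound in DMSO (217-fold dilution) after 5 h, incubated 16 h at 37C. CCF4-AM substrate 2 h at room temperature; 460/530 nm emission ratio, gain fitted against DMSO.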

[8] = TOX21_p53_BLA_p4_viability: Viability Assessment in the Tox21 HCT-116 p53 Agonism Beta-lactamase Assay, Phase 4 (AID 2283597);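 also: hits lower the luminescence signal meaning cytotoxicity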
In short: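 Luminescent ATP readout (CellTiter-Glo, 30 min, room temperature) in the same wells as the p53 bla ratio. HCT116 cells were treated for 16 h at 37C with DMSO-dissolved compounds.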

[9] = biological target: Cellular tumor antigen p53 (Homo sapiens) (UniProt P04637); assay: TOX21_p53_BLA_p5_ratio: Tox21 HCT-116 p53 Agonism Beta-lactamase Assay, Ratio, Phase 5 (AID 2283599)
In short: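 HCT-116 cells carrying a p53-inducible beta-lactamase reporter were seeded at 4000 cells/well and dosed after 5 h with compound in DMSO (217-fold dilution). After 16 h at 37C, CCF4-AM substrate was added for 2 h, and the 460/530 nm emission ratio was scored as gain-of-signal versus DMSO.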

[10] = TOX21_p53_BLA_p5_viability: Viability Assessment in the Tox21 HCT-116 p53 Agonism Beta-lactamase Assay, Phase 5 (AID 2283600)
In short: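 Seeded cells (4000/well) settle 5 h before compound addition. Plates then incubate 16 h at 37C, receive FRET substrate for 2 h, and finally CellTiter-Glo, with luminescence measured after a 30 min room-temperature incubation.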

COC(=O)c1ccccc1OC
outcome [1]: inactive

CC(CC=O)CCCC(C)(C)O (stereo not drawn)
outcome [1]: inactive

COCc1c(C(C)C)nc(C(C)C)c(/C=C/[C@@H](O)C[C@@H](O)CC(=O)O)c1-c1ccc(F)cc1
AC50 [2]: 0.0067 µM (active)
AC50 [3]: 0.0187 µM (active)
outcome [1]: inactive
outcome [4]: inactive
outcome [5]: inactive
outcome [6]: inactive
outcome [7]: inactive
outcome [8]: inactive
outcome [9]: inactive
outcome [10]: inactive

C=COCCCC
outcome [2]: inactive
outcome [3]: inactive
outcome [1]: inactive

CC(C)C(=O)C(C)C
outcome [1]: inactive

Cc1ccc(OC(=O)CC(C)C)cc1
outcome [1]: inactive

CCc1c(C(=O)O)c(=O)cnn1-c1ccc(Cl)cc1
outcome [1]: inactive

CCCCCCCCCCCCCOP(=O)(O)O
outcome [2]: inactive
outcome [1]: inactive
outcome [4]: inactive
outcome [5]: inactive
AC50 [6]: 72.2 µM (active)
AC50 [7]: 86.8 µM (active)
outcome [8]: inactive

CO[Si](CCC1CCC2OC2C1)(OC)OC (stereo not drawn)
outcome [2]: inactive
outcome [3]: inactive
outcome [1]: inactive

Clc1nc2ccccc2s1
outcome [1]: inactive

O=C(O)C(c1ccc(Cl)cc1)c1ccc(Cl)cc1
outcome [1]: inactive

Cc1ccc(C(C)c2ccc(C)c(C)c2)cc1C
AC50 [2]: 40.9 µM (active)
outcome [5]: inactive
outcome [7]: inactive
outcome [9]: inactive

CCOC(=O)Cc1cccc2ccccc12
AC50 [2]: 24.9 µM (active)
outcome [4]: inactive
outcome [5]: inactive
outcome [6]: inactive
outcome [8]: inactive
outcome [9]: inactive

CCCCCCCOC(=O)CCC
outcome [1]: inactive

Oc1ccc(Cl)cc1Cc1cc(Cl)ccc1O
outcome [2]: inactive
outcome [3]: inactive
AC50 [1]: 27 µM (active)

COC(=O)c1c(C)cc(O)c(C)c1O
AC50 [2]: 59.5 µM (active)
outcome [1]: inactive
outcome [4]: inactive
outcome [5]: inactive
outcome [8]: inactive
outcome [10]: inactive

C1=CCCC1
outcome [3]: inactive
outcome [1]: inactive

CCN(CC)c1ccc(C(=O)c2ccccc2C(=O)O)c(O)c1
outcome [1]: inactive

O=[N+]([O-])c1ccc(CO)cc1
outcome [1]: inactive

CCCCCCCC(C)=O
outcome [1]: inactive

O=C(Nc1ccccc1SSc1ccccc1NC(=O)c1ccccc1)c1ccccc1
outcome [2]: inactive
AC50 [5]: 58.3 µM (active) and 56.6 µM (active)
outcome [6]: inactive
AC50 [7]: 72.5 µM (active)
outcome [7]: inactive
outcome [8]: inactive
outcome [10]: inactive

CC(C)(C)c1n[nH]c(=O)n(N)c1=O
outcome [1]: inactive

O=C(C=Cc1ccccc1)OCc1ccccc1
AC50 [2]: 14.6 µM (active)
outcome [4]: inactive
outcome [5]: inactive
outcome [6]: inactive
outcome [7]: inactive
outcome [8]: inactive
outcome [9]: inactive
outcome [10]: inactive

CCCCNc1ccc(NCCCC)c2c1C(=O)c1ccccc1C2=O
AC50 [2]: 0.208 µM (active)
outcome [3]: inactive
outcome [1]: inactive

C=CC(=O)OCCOC1C2CCC1C1CC=CC12 (stereo not drawn)
outcome [1]: inactive

c1ccc2c(c1)ccc1ncccc12
outcome [1]: inactive

O=c1c2ccccc2oc2ccccc12
outcome [1]: inactive

CCCCC/C=C\CCC=O
outcome [2]: inactive
outcome [3]: inactive
outcome [1]: inactive
outcome [6]: inactive
outcome [7]: inactive
outcome [8]: inactive

CC(C)(C)c1ccc(N)cc1
outcome [1]: inactive

COc1ccc2nc(N)sc2c1
AC50 [2]: 22.4 µM (active)
outcome [3]: inactive
outcome [1]: inactive

Cc1ccc(C2OC[C@@H]3OC(c4ccc(C)cc4)O[C@H]([C@H](O)CO)[C@@H]3O2)cc1 (stereo partly drawn)
outcome [1]: inactive

CN(C)c1ccc(C(=N)c2ccc(N(C)C)cc2)cc1
outcome [2]: inactive
outcome [4]: inactive
AC50 [5]: 896 nM (active) and 2.2 µM (active)
outcome [6]: inactive
AC50 [7]: 13.2 µM (active) and 6.84 µM (active)
outcome [8]: inactive
AC50 [9]: 2.63 µM (active) and 2.56 µM (active)
outcome [10]: inactive

S=C(NC1CCCCC1)NC1CCCCC1
outcome [2]: inactive

CCCCCCCCCCCCCCCC(=O)OCC
outcome [1]: inactive

O=C(O)CCCC[C@@H]1SC[C@@H]2NC(=O)N[C@@H]21
outcome [1]: inactive

C#CC1(O)CC[C@H]2[C@@H]3CCC4=CCCC[C@@H]4[C@H]3CC[C@@]21C (stereo partly drawn)
outcome [2]: inactive
AC50 [1]: 42.3 µM (active)
AC50 [4]: 57.2 µM (active)
outcome [4]: inactive
AC50 [5]: 87.7 µM (active)
outcome [5]: inactive
AC50 [6]: 83.3 µM (active)
outcome [6]: inactive
AC50 [7]: 86.1 µM (active)
AC50 [8]: 55.7 µM (active)
AC50 [9]: 86.1 µM (active)
AC50 [10]: 46.1 µM (active)
outcome [10]: inactive

Nc1ccc(Oc2ccc(N)c(N)c2)cc1
outcome [1]: inactive

CC[C@H]1OC(=O)[C@H](C)[C@@H](O[C@H]2C[C@@](C)(OC)[C@@H](O)[C@H](C)O2)[C@H](C)[C@@H](O[C@@H]2O[C@H](C)C[C@H](N(C)C)[C@H]2O)[C@](C)(O)C[C@@H](C)C(=NOCOCCOC)[C@H](C)[C@@H](O)[C@]1(C)O
outcome [1]: inactive

CCCCCCCCCCCCCCCC[N+](C)(C)CC
outcome [1]: inactive
AC50 [4]: 37.2 µM (active)
AC50 [5]: 63.3 µM (active)
outcome [5]: inactive
AC50 [6]: 65.4 µM (active) and 35.3 µM (active)
AC50 [7]: 44.5 µM (active) and 30.8 µM (active)
AC50 [8]: 73.7 µM (active) and 30.9 µM (active)
AC50 [9]: 71.2 µM (active) and 24.6 µM (active)
AC50 [10]: 74.8 µM (active) and 18.2 µM (active)
